# Assay results as given in PubChem BioAssay AID488908 (National Center for Advancing Translational Sciences (NCATS), 2010).
# Records with an inconclusive call do not appear. Calls of active or inactive are those of the source. Calls follow the shape of the dose curve; as a rule, active = well fitted inhibition curve with a large enough effect; inconclusive = small, poorly fitted or top-dose-only effect; inactive = flat fitted curve, though single readings scatter.
# Experiment: Secondary Assay for lipid storage modulators: Cytotoxcity for probe SAR
# Conditions: Drosophila S3 cells viability, CellTiter-Glo luminescence, 24 h; series mostly up to 46.1 µM; activity change, negative = cytotoxicity: at the top concentration
# From the text: NIH Molecular Libraries Probe Production Centers Network [MLPCN] NIH Chemical Genomics Center [NCGC] MLPCN Grant: 1 R03 MH085686-01 Assay Submitter (PI): Beller, Mathias; Max-Planck-Institut fur Biophysikalische Chemie, Germany. NCGC Assay Overview: Storing lipids as a reservoir for energy or the anabolism of elementary metabolites is a common feature of probably all cells and is conserved from bacteria to humans. The universal cellular lipid storage organelle is the so-called lipid storage droplet (LD). Although ubiquitous, LDs share a simple structure composed of a hydrophobic core that harbors the storage lipids, which is shielded by a droplet-specific phospholipid monolayer to which proteins are attached. The current model of LD biogenesis involves an incorporation of the lipid core into the membrane leaflets of the endoplasmic reticulum (ER) followed by a subsequent budding-like maturation of a LD, which ultimately pinches off. Once released, LD volume can increase by localized lipogenesis or fusion of existing droplet. Storage lipids are re-mobilized enzymatically by lipase activity. Lipase regulation in the adipocyte is heavily studied and involves multiple components including catecholamine signaling, the LD-associated proteins Perilipin and comparative gene identification (CGI-58) and at least two lipases named hormone sensitive lipase (HSL) and adipocyte triglyceride lipase (ATGL). LD regulation outside of the adipocyte is poorly understood and only few components are known. However, there is an urgent need to learn more about ectopic fat depots as mislocalized storage of lipids, for example in the liver or muscle, is an eminent health problem associated with insulin resistance or the metabolic syndrome. We developed a laser-scanning cytometer assay to enable 1,536-well screening and combined the results of the small molecules screen with an RNAi database based on lipid storage. The compound was tested here for cytotoxcity using CellTiter-Glo.
# Assay Protocol Summary: Cytotoxcity assay was performed with embryonic Drosophila S3 cells (Bloomington Drosophila Genomics Resource Center [DGRC]). We dispensed 4 uL of cells at 1.25 x 10^6 cells/mL into Greiner solid white 1,536-well plates with a bottle-valve solenoid-based dispenser (Aurora) to obtain 5,000 cells/well. A total of 23 nL of compound solution of different concentrations were transferred to the assay plates using a Kalypsys pin tool equipped with a 1,536-pin array containing 10-nL slotted pins (FP1S10, 0.457-mm diameter, 50.8 mm long; V&P Scientific). One microliter of oleic acid (400 uM) was added, and the plate was lidded with stainless steel rubber gasket lined lids containing pinholes. After 24 hrs of incubation at 24 degrees Celsius and 95% humidity, 4 uL of CellTiter-Glo (Promega) was added to the wells. Luminescence was detected on the Perkin Elmer ViewLux.
row,Compound,"activity change, negative = cytotoxicity"
1,CCOc1ccc(CCNC(=O)c2ccc(C(=O)c3ccccc3)cc2)cc1OCC,-22.2% (inactive)
2,CCOc1ccc(CCNC(=O)c2ccccc2)cc1OCC,-13.3% (inactive)
3,CCOC(=O)C1CCN(C(=O)C2(NC(=O)Nc3ccccc3Cl)CCCC2)CC1,-6.46% (inactive)
4,CCOc1ccc(CCNC(=O)c2ccc(Oc3ccccc3)cc2)cc1OCC,-11.1% (inactive)
5,CCC/C=C/C/C=C/C=C/C=N/NN=O,-22.4% (inactive)
